Results reported in PubChem BioAssay AID624390 (National Center for Advancing Translational Sciences (NCATS), 2012).
Activity calls are given as the source filed them. Calls follow the shape of the dose curve; as a rule, active = well fitted curve in the direction sought with a large enough effect; inactive = no such curve, though single readings can be large or run the other way.

These molecules were tested against Pyruvate kinase PKLR (Homo sapiens) (UniProt P30613) (assay: qHTS for Activators of Human Muscle Isoform Pyruvate Kinase: Extended Characterization against Liver Pyruvate Kinase Probe 2). Details: purified hPK-L, ATP production, Kinase-Glo luminescence; series mostly up to 57.7 µM.
Chain of Pyruvate kinase PKLR (Homo sapiens) (P30613 whole entry, looked up, canonical isoform): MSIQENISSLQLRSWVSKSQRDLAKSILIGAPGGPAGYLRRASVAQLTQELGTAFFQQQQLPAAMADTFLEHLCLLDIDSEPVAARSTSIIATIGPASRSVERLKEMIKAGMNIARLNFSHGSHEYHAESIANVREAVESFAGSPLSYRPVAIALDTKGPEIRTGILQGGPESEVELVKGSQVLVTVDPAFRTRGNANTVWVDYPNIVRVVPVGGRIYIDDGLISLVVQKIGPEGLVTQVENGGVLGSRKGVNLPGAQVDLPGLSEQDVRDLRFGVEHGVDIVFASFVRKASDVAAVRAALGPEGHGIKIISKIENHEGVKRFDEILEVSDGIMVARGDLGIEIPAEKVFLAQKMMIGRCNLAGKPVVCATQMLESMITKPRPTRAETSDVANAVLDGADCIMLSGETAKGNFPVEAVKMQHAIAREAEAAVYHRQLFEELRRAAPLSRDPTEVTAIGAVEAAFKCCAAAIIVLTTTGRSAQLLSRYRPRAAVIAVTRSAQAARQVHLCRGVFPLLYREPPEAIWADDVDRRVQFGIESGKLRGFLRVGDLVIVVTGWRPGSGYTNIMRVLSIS
Protocol: Human pyruvate kinase liver (hPK-L) enzyme was supplied as a highly purified (>95% pure) preparation from Harvard Medical School and assayed for its ability to generate ATP from ADP using phosphoenolpyruvate (PEP) as a substrate. ATP generation was detected in a coupled reaction by luciferase-mediated luminescence, an ATP-dependent process. Pyruvate kinase substrates, PEP and ADP, were present in the assay at Km and approximately 10-fold below Km respectively. The enzyme was assayed at an intermediate level of activity to screen for both inhibitors and activators. NIH Chemical Genomics Center [NCGC] NIH Molecular Libraries Probe Centers Network [MLPCN] MLPCN Grant: MH085679 Assay Submitter (PI): Matthew G. Vander Heiden, Harvard Medical School
Three uL of substrate mix (at r.t.) in assay buffer (50 mM Imidazole pH7.2, 50 mM KCl, 7 mM MgCl2, 0.01% Tween 20, 0.05% BSA) was dispensed into white solid bottom 1,536 well microtiter plates so that the final concentrations of substrates in the assay were 0.1 mM ADP and 0.5 mM PEP. 23 nL of compound were delivered by a pin tool and 1 uL of enzyme mix (final concentration of 0.1 nM) in assay buffer (4 degree Celsius) was added. Plates were incubated at room temperature for 1 hour. Two uL of detection mix (Kinase-Glo, Promega; at 4 degree Celsius protected from light) was added and luminescence read by a ViewLux (Perkin Elmer) at 1 second exposure/plate. Data were normalized to the uninhibited (row 31). Additionally, a no enzyme and 5-fold enzyme control was dispensed in row 32, split equally between the two conditions.

outcome, inactive:
Cc1ccc(NS(=O)(=O)c2ccc3c(c2)CCC(=O)N3)cc1C, O=S(=O)(c1ccc2c(c1)OCCO2)N1CCN(S(=O)(=O)c2c(F)cccc2F)CC1, COc1cccc(Cn2ncc3c4sc(S(C)=O)cc4n(C)c3c2=O)c1 (centres undefined), Nc1cccc(S(=O)(=O)N2CCCN(S(=O)(=O)c3ccc4c(c3)OCCO4)CC2)c1
